In PubChem BioAssay (NCI):
Compounds without any hit were thinned out: in the full panel of roughly 83,000, 20% have a hit.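 Note: values are percent growth. 100 is the growth of untreated cells, values between 100 and 0 indicate rising inhibition; between -100 and 0 indicates cell death.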 Values without a mark were called inactive. Calls of active or inactive are those of the source. How the source made its calls: active means growth percent below 10; inactive means the rest.

Tested on: SN12C renal
Assay: NCI-60 one-dose screen, 48 h (100 = growth as untreated, 0 = no growth, -100 = all killed)
Settings: 10 µM

Structure (SMILES)	growth
O=C(CSc1ccc(-c2ccc(Cl)cc2)nn1)Nc1ccc(Cl)c(C(F)(F)F)c1	79.3%
O=C(CSc1nnc(-c2c[nH]c3ccccc23)n1-c1ccccc1)Nc1ccc(C(=O)/C=C/c2cccc([N+](=O)[O-])c2)cc1	104%
NC1=NC(c2ccccc2Cl)N=C(Nc2nn[nH]n2)N1 (stereo not drawn)	107%
O=C1NC(=NC23CC4CC(CC(C4)C2)C3)N/C1=C\c1ccc2ncccc2n1	1.63% (active)
COc1ccccc1[C@H]1C(C(=O)c2ccc(O)cc2)C2(N[C@@H]1c1ccccc1)C(=O)Nc1ccc(Br)cc12 (stereo partly drawn)	25%
O=C1Nc2cc(Cl)ccc2/C1=C/c1ccc(OCc2ccc(Br)cc2F)cc1	-48.2% (active)
CCCn1c(=O)c2[nH]c(-c3ccc(OCc4nc5ccc(C#N)cc5[nH]4)cc3)nc2n(CCC)c1=O	76.5%
COc1cc(C2CC(c3ccc(C)cc3)=Nc3c(N)nc(N)nc3N2)ccc1Oc1nc(Nc2ccc(F)cc2)nc(N(C)C)n1 (stereo not drawn)	68.6%
COc1cc2c3c(n(CCCNC(C)C)c(=O)c2cc1OC)-c1nc2c(cc1C3=O)OCO2	-88.9% (active)
COc1ccc(CN2[C@@H](C(=O)NCc3ccc(C(=O)NO)cc3)Cc3c([nH]c4ccccc34)[C@@H]2C)cc1	29.8%
Cc1cccc2cc(-c3cc(-c4ccccc4)nc(=S)[nH]3)c(Cl)nc12	89.2%
O=C(c1ccc([N+](=O)[O-])c([N+](=O)[O-])c1O)n1[nH]c(=O)c2ccccc2c1=O	70.2%
COc1ccc(C=CC(=O)c2ccc(-n3c(C)nc4c(cnn4-c4ccccc4)c3=O)cc2)cc1	81.6%
CCOC(=O)C1=C(N)N(c2ccc(Cl)cc2)C2=C(C(=O)CC(C)(C)C2)C1c1ccc(N2CCOCC2)cc1 (stereo not drawn)	97.7%
CO[C@H]1CSS[C@@H]1Cn1nc(-c2ccc(Oc3ccccc3)cc2)c2c(N)ncnc21	24.6%
COc1ccc(-c2cc(-c3cc(C(=O)c4ccc(Br)cc4)n4ccc(C)cc34)nc(N)c2C#N)cc1	92.9%

Tested on: UO-31 renal
Assay: as above
Settings: 10 µM

Structure (SMILES)	growth
COc1cc(/C=N/NC(=O)c2ccc3nc(-c4ccc(Cl)cc4)[nH]c3c2)cc(OC)c1OC	58.9%
COc1cnc2c(c1)C(=O)c1c-2n(CCCNCCO)c(=O)c2cc(OC)c(OC)cc12	34%
COc1cccc(/C=C2\N=C(C)N(CCc3ccc(S(N)(=O)=O)cc3)C2=O)c1	90.9%
CC1(C)[C@@H](NCO)CC[C@]2(C)[C@H]3C(=O)C=C4[C@@H]5C[C@](C)(CO)CC[C@]5(C)CC[C@@]4(C)[C@]3(C)CC[C@@H]12	54.9%
CN1CCN(Cc2ccc(NC(=O)c3cncc(C#Cc4cnc5ccc(N[C@H]6CCOC6)nn45)c3)cc2C(F)(F)F)CC1	-95.6% (active)
N#Cc1c(NC(=O)c2ccc(C(F)(F)F)cc2C(F)(F)F)sc2c1CCC(=O)C2	-99.7% (active)
CN(CCF)c1ccc(/C=C/C(=O)c2ccc(N)cc2O)cc1	53.2%
N#Cc1c(NC(=O)c2cccc(C(F)(F)F)c2)sc2c1CCC(O)=C2	17.6%
O=C(CNc1nc(-c2ccccc2)cs1)Nc1cccc([N+](=O)[O-])c1	-95.7% (active)
CC1(C)CC[C@]2(C(=O)NCCCNCCCCNCCCN)CC[C@]3(C)C(=CC[C@@H]4[C@@]5(C)Cc6c([nH]c7ccccc67)C(C)(C)[C@@H]5CC[C@]43C)[C@H]2C1	71%
COc1cc2c(cc1OC)CN(CCCCOc1cc(O)c3c(=O)cc(-c4ccccc4)oc3c1)CC2	51%
O=c1[nH]c2ccc(Cl)cc2cc1CSc1ccc(Nc2nccc(-c3ccc4ccccc4c3)n2)cc1	96.2%
CC(=O)NNc1ccc2nnc(-c3ccc(Br)cc3)n2n1	82.1%
Cc1ccc(-c2nc3ccc(C(=O)N=Nc4c(O)[nH]c5ccc([N+](=O)[O-])cc45)cc3[nH]2)cc1	81.7%
COc1cc(OC(F)(F)F)ccc1C(=O)Nc1sc2c(c1C#N)CCC(=O)C2	62.4%
COc1ccc(-c2cc(-c3cc(C(=O)c4ccccc4)n4ccc(C)cc34)nc(N)c2C#N)cc1	65%
NC(=Nc1ccc(OCCCCCCCCn2ccnn2)cc1)c1ccccc1	40.7%
